Experimental data published in ChEMBL document CHEMBL3988442, “University of Dundee, Small-Polar-MMV Screening Library” (2021).
Out of some 48,000 compounds screened, about 13,000 (27%) showed an effect of 50% or more. The list shows a part of the results.

System: Wolbachia pipientis
Experiment: Anti-Wolbachia Cell-Based Screen
Format: functional
Parameters: scale not given: in the data most compounds retested in dose-response had high values
Details: 5 µM

Compound | Percent Effect [%]
COC(=O)N1CCCC(NC(=O)NCc2ccc(C)nc2)C1 (stereo unspecified) | 12.17
Cc1nn(C)c(N(C)C)c1CNC1CCc2cc(F)ccc21.Cl (stereo unspecified) | 58.09
CCCn1ncc(-c2ccnc(NC3CCCc4ccccc43)n2)c1C (stereo unspecified) | -7.325
O=C(Nc1ccc(S(=O)(=O)Nc2c(F)cccc2F)cc1)N1CCCC1 | -7.034
Cc1nc(CNC(C)c2ccc(S(=O)(=O)N(C)C)cc2)no1 (stereo unspecified) | -3.104
COCc1ccc(C(=O)N2CCCN(Cc3cscn3)CC2)cc1 | 110
Cc1ccc(S(N)(=O)=O)cc1C(=O)NC1CCCC1 | 60.38
CCN(C1CCN(c2cccc(F)c2C(C)=O)CC1)S(C)(=O)=O | -1.557
c1ccc(OCc2ccncc2)c(CNC2CCc3ncnn3C2)c1 (stereo unspecified) | -0.3287
N#Cc1cccc(CN2CCN(Cc3cscn3)CC2)c1 | -8.185
Cc1ncsc1CCN1CCC(N(C)Cc2ncc(C(C)C)o2)C1 (stereo unspecified) | -3.966
CC(C)N1CCC(Cc2cc(-c3cccc(C(=O)O)c3)ncn2)C1 (stereo unspecified) | -6.349
CN(CC1CC1)C(=O)CN1CCCC1c1cnn(C)c1 (stereo unspecified) | -56.85
COc1ccccc1OCc1cc(C(=O)NC[C@@H]2CCCN2)n[nH]1 | -26.39
CSC(C)C(=O)NS(=O)(=O)CCc1ccccc1 (stereo unspecified) | -7.68
O=C(O)C(F)(F)F.c1ccc(N2CCCC3(COCCN(c4nccs4)C3)C2)nc1 (stereo unspecified) | -9.014
Cc1cccc(O[C@H]2COCCN(C3CCOCC3)C2)n1 | -0.8542
Cc1nc(C(=O)N2CCC(c3nccn3Cc3ccncc3)CC2)cs1 | -0.8492

Compound | Percent Effect [%]
CN1CCN2CCN(C(=O)c3cc4ncc(CCO)cn4n3)CC2C1 (stereo unspecified) | -4.032
CCOc1ccc(NC(C)C(=O)NCCc2cccs2)cc1CO (stereo unspecified) | -30.37
Cc1ncsc1C(=O)NCc1cccs1 | -3.425
CC(C)(C)c1nnc2n1C(C(=O)N1CCOCC1)CC2 (stereo unspecified) | 111.9
COc1c(C2CCCN2C(=O)c2cccc(C)n2)c(C)nn1C (stereo unspecified) | 93.53
CCOCC(=O)N(C)c1ccc(F)c(Cl)c1 | 11.18
CNC(=O)c1ccc(-c2ccc(CNS(=O)(=O)N(C)C)cc2)nc1C | 96.06
CCOCc1ccccc1NC(=O)NCC(C)(O)c1cccs1 (stereo unspecified) | -8.36
O=C(c1cc[nH]n1)N(Cc1cccc(O)c1)CC1CC1 | -5.824
COc1ccc(CN2CCn3cc(CNC(=O)CC4CC4)nc3C2)cc1.O=C(O)C(F)(F)F | -3.28
Cc1ncc2c(n1)C1(CCN(C(=O)C3CC3)CC1)OCC2.Cl | 134.7
Cc1[nH]ncc1CCCNC(=O)N1CCC(C(N)=O)CC1 | -4.643
Cc1c2ncn(CC(=O)NC(C)C)c(=O)c2nn1C | -0.5924
O=C(O)c1ccc(Cc2cccc(F)c2)nc1 | 176.5
CCOCCOc1ccccc1C(=O)N1CCCC(c2ncc[nH]2)C1 (stereo unspecified) | -24.68
Cc1cc(OCC(O)c2nc3c([nH]2)CC(C)(C)CNC3=O)ccc1Cl (stereo unspecified) | 90.28
COC(=O)C1CN(CC(=O)Nc2cc(F)ccc2F)c2ccccc21 (stereo unspecified) | 6.543
Cc1noc2ncc(C(=O)N3CCCC3c3cnn(C)c3)cc12 (stereo unspecified) | 9.393
